# Measurements from the supplement of paper PMC6555819.
# Experiments:
# Test in all cases: PBM binding z-score (relative to random genomic background probes); higher = stronger binding; sequences stand for … in GC…GCGATTGACAGCGTAGAATGAAGG
# [1] = system: FXR:RXRa (NR concentration 270 nM, RXRa partner concentration 90 nM)
# Procedure, shortened: (§1)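 Each nuclear receptor dimer, without ligand, was incubated for 1 h on custom Agilent 4×180K protein-binding microarrays. Binding was detected with antibodies against each partner (one per run), and scanned fluorescence was regression-normalized. The binding z-scores are referenced to random human genomic background probes.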
# [2] = system: LXRa:RXRa (NR concentration 270 nM, RXRa partner concentration 90 nM)
# Procedure, shortened: as §1
# [3] = system: LXRa homodimer (NR concentration 270 nM)
# Procedure, shortened: as §1
# [4] = system: LXRb:RXRa (NR concentration 270 nM, RXRa partner concentration 90 nM)
# Procedure, shortened: as §1
# [5] = system: LXRb homodimer (NR concentration 270 nM)
# Procedure, shortened: as §1
# [6] = system: PPARa:RXRa (NR concentration 270 nM, RXRa partner concentration 90 nM)
# Procedure, shortened: as §1
# [7] = system: PPARg:RXRa (NR concentration 180 nM, RXRa partner concentration 90 nM)
# Procedure, shortened: as §1
# [8] = system: PPARg:RXRa 270nM:90nM, anti-RXR (NR concentration 270 nM, RXRa partner concentration 90 nM)
# Procedure, shortened: as §1
# [9] = system: PPARg:RXRa 30nM:10nM, anti-RXR (NR concentration 30 nM, RXRa partner concentration 10 nM)
# Procedure, shortened: as §1
# [10] = system: PPARg:RXRa 90nM:30nM, anti-RXR (NR concentration 90 nM, RXRa partner concentration 30 nM)
# Procedure, shortened: as §1
# [11] = system: PPARg:RXRa DBDmut IVT, anti-RXR (DBD mutation: RXRa K156A/R161A, NR concentration 270 nM, RXRa partner concentration 90 nM)
# Procedure, shortened: as §1
# [12] = system: PPARg:RXRa IVT, anti-PPARg (NR concentration 270 nM, RXRa partner concentration 90 nM)
# Procedure, shortened: as §1
# [13] = system: PPARg DBDmut:RXRa IVT, anti-PPARg (DBD mutation: PPARg1 K132A/R137A, NR concentration 270 nM, RXRa partner concentration 90 nM)
# Procedure, shortened: as §1
# [14] = system: PPARg DBDmut IVT, anti-PPARg (DBD mutation: PPARg1 K132A/R137A, NR concentration 270 nM)
# Procedure, shortened: as §1
# [15] = system: PPARg homodimer (NR concentration 180 nM)
# Procedure, shortened: as §1
# [16] = system: PXR:RXRa (NR concentration 270 nM, RXRa partner concentration 90 nM)
# Procedure, shortened: as §1
# [17] = system: PXR homodimer (NR concentration 270 nM)
# Procedure, shortened: as §1
# [18] = system: RARa:RXR (NR concentration 270 nM, RXRa partner concentration 90 nM)
# Procedure, shortened: as §1
# [19] = system: RARa homodimer (NR concentration 270 nM)
# Procedure, shortened: as §1
# [20] = system: RARb:RXRa (NR concentration 270 nM, RXRa partner concentration 90 nM)
# Procedure, shortened: as §1
Sequence,PBM binding z-score [1],PBM binding z-score [2],PBM binding z-score [3],PBM binding z-score [4],PBM binding z-score [5],PBM binding z-score [6],PBM binding z-score [7],PBM binding z-score [8],PBM binding z-score [9],PBM binding z-score [10],PBM binding z-score [11],PBM binding z-score [12],PBM binding z-score [13],PBM binding z-score [14],PBM binding z-score [15],PBM binding z-score [16],PBM binding z-score [17],PBM binding z-score [18],PBM binding z-score [19],PBM binding z-score [20]
ATCGAAACGTCGACGAGGTGAGTATACACCGTTT,-0.264,-0.5,-0.605,-0.525,-0.00441,-0.269,0.855,-0.111,-0.111,-0.157,-0.306,0.572,0.364,1.43,-0.489,-0.346,-0.33,-0.0607,0.109,-0.0586
CGTCCAAGGTCAATGCTAGGCCAGTGAAAGCATT,6.44,4.55,0.299,3.51,0.207,4.74,3.02,4.07,1.14,2.82,2.99,3.13,-0.61,-0.971,2.78,3.64,0.593,4.31,0.644,4.96
CCTACTGGGCCACGTAAGGTCATTGATTCAGTGA,3.42,5.12,3.52,3.3,-0.468,3.47,3.29,3.76,0.808,2.54,5.56,5.43,0.00703,-0.733,1.14,4.38,1.49,3.25,0.62,3.02
TCTAGCTGGTCAAAGGTCACACACTCGAAATGCG,5.6,6.17,3.41,5.31,0.629,6.34,10.5,9.37,9.91,10.1,2.35,5.48,0.807,1.12,4.18,6.12,0.771,7.74,2.13,4.89
CAAACTAGGTCACAGAGGGCAAAGTCCGTGCGTA,5.08,4.6,2.26,3.61,0.517,5.45,8.81,7.31,5.42,7.28,8.48,8.83,5.61,4.71,1.95,4.26,4.07,3.86,0.666,4.54
CCTTCTGGGCCATTCAGAGGTCATTGATCATATG,2.86,4.26,6.84,3.99,0.742,4.02,1.85,2.79,0.927,2.05,4.48,3.89,-0.117,0.751,2.03,4.77,2.46,4.25,0.112,3.25
CGAACTAGGTGATTGACAGGACAGTGAATAGTAA,0.0682,-0.0591,0.0308,-0.196,-0.394,1.81,2.2,1.57,0.548,1.06,6.28,5.92,0.852,0.609,0.553,-0.082,0.228,0.0788,0.46,0.167
TAGCCTAGCTCATTCAGGGGCCAGTATAGAAAGC,-0.836,-1,-1.16,-0.368,-0.132,-1.13,-0.0519,-0.988,-0.46,-0.823,-0.101,-0.269,-0.969,-0.592,-1.77,-0.527,-0.788,-0.603,-1.25,-0.199
CGAACTAGGTAAAGGACAGTGAATCTCCGCACGC,-0.281,-0.379,-0.301,-0.788,-0.59,1.32,1.51,1.3,-0.0812,0.891,5.6,4.4,0.46,-0.605,0.363,-0.407,-0.167,-0.453,-0.188,1.21
TAGCCTAGGTCATTGGGCTAGTATAGTACGCATC,4.29,3.19,0.404,1.81,-0.386,3.63,2.59,3.08,0.744,1.97,1.65,3.11,0.176,-0.547,0.811,1.4,-0.602,1.91,-0.44,3.46
CAAAGTAGGTCAAGAGGTCAAAGTCCGCTTCCCG,7.25,6.52,6.36,5.69,2.34,6.74,10.3,8.87,7.55,9.17,8.4,8.84,1.65,1.18,5.39,6.22,3.31,7.83,2.53,5.55
CAACCTAGGTCACCGGAAGGTCAAAGTCCGCATG,7.05,6.32,5.53,5.93,1.49,5.6,6.23,6.31,3.11,5.38,4.96,5.75,0.0174,0.904,8.27,6.29,2.96,7.58,5.02,5.39
CCTACTGGGCCAAGGTCATTGAGCAGTCAAAGCA,3.17,3.17,0.657,2.72,-0.573,4.19,4.27,4.54,1.77,3.8,3.78,4.64,0.0966,0.249,1.29,3.5,1.2,3.64,-0.199,3.21
